Test results taken from PubChem BioAssay (NCI).
This is part of a sample that, as a whole, favours compounds with a hit. Of some 83,000 tested, about 20% had one in any assay.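 Compound tested at a single concentration for 48 hours in 96-well plates; a percent growth value below 10 was scored as active.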 Active and inactive are the calls of the source.

What follows are compounds tested on T-47D breast (assay: NCI-60 one-dose screen, 48 h (100 = growth as untreated, 0 = no growth, -100 = all killed)). Conditions: 10 µM unless noted.

Structure (SMILES) | growth
C#C[C@]1(O)CC[C@H]2[C@@H]3CC=C4c5sc(NCc6ccccc6)nc5CC[C@]4(C)[C@H]3CC[C@@]21C | 65.8% (inactive)
Cn1cc(-c2cc3ncnc(Nc4ccc(NC(=O)Nc5cc(C(C)(C)C)on5)cc4)c3s2)cn1 | 1.81% (active)
CCc1cccc2c3c(sc12)C(c1ccc(F)cc1)C(C#N)=C(/N=C/c1ccc(Cl)cc1)O3 (stereo not drawn) | 30.7% (inactive)
C1=CC(c2nn3c(-c4ccccc4)nnc3s2)=Cc2ccccc2O1 | 19.7% (inactive)
Cc1ccc(-c2csc(N/N=C/c3cccs3)n2)cc1 | 72.6% (inactive)
C#C[C@]1(O)CC[C@H]2[C@@H]3CC=C4c5sc(Nc6ccc(C)cn6)nc5CC[C@]4(C)[C@H]3CC[C@@]21C | 18.9% (inactive)
COC(=O)c1ccc(NC2=C(Cl)C(=O)c3nc(C)ccc3C2=O)cc1 | 31.2% (inactive)
CCCCCN1C(=O)/C(=c2\sc3n(c2=O)C2C(NN=3)N(CC)C(=O)N2CC)c2cccc(C)c21 (stereo not drawn) | 44% (inactive)
COc1ccc(/C(=N\N=C(N)N)c2ccc(Cl)cc2)cc1OC | 68% (inactive)
CCCCCC[n+]1ccc(SCC(=O)n2ccc3ccccc32)c2ccccc21 | 59.1% (inactive)
NCCNC(=O)c1cccc(COc2ccccc2NC(=O)c2cc(Br)c(Br)[nH]2)c1 | 75.9% (inactive)
CC1CCN(CC(=O)Nn2c(COc3ccccc3)nc3ccccc3c2=O)CC1 | 67.8% (inactive)
CC(C)(C)Nc1nc2c(OCCc3ccccc3)cccn2c1-c1ccc([N+](=O)[O-])cc1 | 15.2% (inactive)
